Screening results as filed in PubChem BioAssay.
HT1080 IDH1KD tx: HT-1080 IDH1 knockdown cell toxicity (counter line). 360,000 tested, 2% active. HT-1080 IDH1 knockdown viability, ATP luminescence, 48 h. Potency, µM (highest dose often 46.1 µM), inactives show top-dose activity, negative = toxicity, actives largely listed as cytotoxic. AID 686971;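 note: 0% = DMSO wells and -100% = cell-free medium wells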
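Using the IDH1-knockdown HT-1080 line run in the same batch and compound series as the NT line, viability after 48 h at 37 °C was determined by CellTiter-Glo luminescence and expressed as % activity.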
KB-3-1 tox: KB-3-1 parental cell cytotoxicity | Potency, µM (top dose mostly 46.1 µM), usual class: cytotoxic | AID 1347075 | 400,000 tested, 1.4% active | KB-3-1 viability, CellTiter-Glo ATP luminescence, 72 h; note: % is set by controls: 0 for no effect and ±100 for the full control effect; nearly all actives have a fitted effect of over 60% in size
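KB-3-1 parental drug-naive adenocarcinoma cells in DMEM/10% FBS, incubated 72 h at 37 C with pin-transferred compounds across a concentration series. Viability by CellTiter-Glo luminescence; concentration-response curves fitted after normalization.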
KB-V1 MDR tox: kills drug-selected multidrug resistant KB-V1 cells | 400,000 tested, 3.4% active | Potency, µM (doses to about 46.1 µM), actives largely listed as cytotoxic | KB-V1 MDR cells viability, CellTiter-Glo, 72 h; note: % is set by controls: 0 for no effect and ±100 for the full control effect; nearly all actives have a fitted effect of over 60% in size
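KB-V1 cells (P-gp-expressing MDR subline of KB-3-1) in phenol-red-free DMEM with 10% FBS were exposed to library compounds over a concentration series for 72 h at 37 degrees C. Viability read by CellTiter-Glo luminescence; concentration-effect curves fitted after normalization.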
HT1080-NT tox: kills 2HG-producing HT-1080-NT fibrosarcoma cells; 360,000 tested, 1.6% active; Potency, µM (titrated, usually from 46.1 µM), inactives show top-dose activity, negative = less viability, most hits filed as cytotoxic; HT-1080-NT fibrosarcoma viability, CellTiter-Glo ATP luminescence, 48 h; AID 686970;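 note: NT is the 2HG producing partner of a matched IDH1 knockdown line; 0% = DMSO-treated cells and -100% = media-only wells without cells; nearly all actives have a fitted effect of over 55% in size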
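A 48-hour cytotoxicity screen used HT-1080-NT cells plated 2 hours before compound delivery. ATP-based CellTiter-Glo luminescence measured viability, normalized to DMSO and no-cell controls.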
ATXN viability: cell viability loss in ATXN counter-screen; 400,000 tested, 0.49% active; Potency, µM (highest dose often 56.7 µM), actives largely listed as cytotoxic; S2 cells (HEK-293 line with an ATXN2-luciferase reporter) viability, CellTiter-Fluor protease fluorescence, 24 h; AID 651635; note: nearly all actives have a fitted effect of over 40% in size
ATXN2 expr inh: reduces ATXN2 reporter expression in HEK-293 cells. HEK-293 ATXN2-luciferase reporter, luminescence, 24 h. Potency, µM (doses to about 57 µM), for inactives: at the highest dose activity change, negative = inhibition, actives largely listed as inhibitors. 360,000 tested, 0.72% active. AID 1745845; note: % is set by controls: 0 for no effect and ±100 for the full control effect; nearly all actives have a fitted effect of over 55% in size
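ATXN2-luciferase reporter cells (luciferase flanked by upstream and downstream ATXN2 gene portions) were treated 24 h at 37 °C with compounds at up to 57 uM. SteadyGlo luminescence gave expression; GF-AFC fluorescence gave viability.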
* = called active by the depositor; i = inactive; ? = inconclusive; / = no result shown; [ ] = another dose, or the depositor's remark. In the library only some 6.2% were active in any assay of this set; here they are far more common. Calls come from the whole dose curve; as a rule, active = well fitted curve in the direction sought with a large enough effect; inconclusive = small, poorly fitted or top-dose-only effect, or another doubt; inactive = no such curve, though single readings can be large; an effect the other way counts as inactive or inconclusive. Potency is the fitted concentration of half-maximal effect.

SMILES	HT1080 IDH1KD tx	KB-3-1 tox	KB-V1 MDR tox	HT1080-NT tox	ATXN viability	ATXN2 expr inh
Cn1nccc1C(=O)NC1CCCc2c1cnn2-c1ccc(C(C)(C)C)cc1 (centres undefined)	1.3µM*	?	?	1.3µM*	?	-33%
CCN1CCCC1CNC(=O)c1cnn(-c2nccc(-c3cc(OC)ccc3OC)n2)c1C (centres undefined)	/	/	/	/	i	/
CC(C)(C)CC(C)(C)NC(=S)NC1CCN(Cc2ccccc2)CC1	0%	?	5.2µM*	-1%	?	?
C/C(=N\NC(=O)c1cc(C)nc2ccccc12)c1ccccn1	?	i	i	?	?	?
O=C(CSCc1cccc(CSCC(=O)Nc2ccc3ccccc3c2)n1)Nc1ccc2ccccc2c1	-19%	?	23µM*	-7%	i	?
COc1cc(CNCc2cccc3ccccc23)cc(OC)c1	-7%	i	i	-11%	i	/
CCOc1ccccc1OCCNC(C)Cc1ccc(OC)c(S(N)(=O)=O)c1 (centres undefined)	/	/	/	/	/	-4%
COc1cc(-c2cc3nc(NC4CCCCC4)ccn3n2)cc(OC)c1OC	16µM*	i	?	18µM*	?	-16%
CC1c2cc3c(cc2CCN1C(=O)c1cccc(Cl)c1)OCCCO3 (centres undefined)	?	?	5.8µM*	21µM*	i	/
CC(=O)C(C(c1ccccc1)c1c[nH]c2ccccc12)[N+](=O)[O-] (centres undefined)	23µM*	7.3µM*	?	?	i	/
Cc1ccc(N2CCN(C(=O)c3[nH]c(C(F)(F)F)nc3-c3ccccc3)CC2)cc1	-28%	i	i	-23%	i	10%
CCC(=O)Nc1ccccc1-c1nc2ccccc2n(C(CC)C(=O)Nc2cccc(C(C)=O)c2)c1=O (centres undefined)	/	i	i	/	/	/
Cc1ccc2cccc(NC(=O)COc3ccccc3[N+](=O)[O-])c2n1	/	i	i	/	i	-2%
Cc1cc(NC(=O)CSc2nccn2-c2cccc(F)c2)no1	8%	i	16µM*	13%	i	-3%
CC12CCC(C(=O)Nc3ccccc3Cl)(C(Br)C1=O)C2(C)C (centres undefined)	20%	i	13µM*	6%	i	7%
COc1ccc(CCC(=O)O)cc1	/	i	i	/	/	/
CCCCCCSc1cccc(-c2nc3cc(C)ccn3c2NC2CCCCC2)c1	-3%	i	?	0%	i	?
CC1(C)CCC2=C(O1)c1ccccc1C(=O)C2=O	/	?	?	/	/	27µM*
CC(=O)N1CCCc2cc(S(=O)(=O)N(C)CC(=O)Nc3ccc(C(C)C)cc3)ccc21	/	i	i	/	?	-23%
Clc1cccc(OCCN2CCN(CCOc3cccc(Cl)c3)CC2)c1	?	16µM*	i	?	?	?
CCOC(=O)N1CCN(Cc2nc3c(c(=O)n(C)c(=O)n3C)n2CCCc2ccccc2)CC1	-4%	?	9.2µM*	-7%	i	0%
Cn1ccc2cc(S(=O)(=O)N3CCC(C(=O)NCCc4ccccc4)CC3)ccc21	/	i	i	/	i	3%
CC(C)(C)NCC(O)COc1ccccc1C(=O)CCc1ccccc1 (centres undefined)	?	i	i	16µM*	?	?
CC(=O)OCC(=O)[C@@]12N=C(C)O[C@H]1C[C@H]1[C@@H]3CCC4=CC(=O)C=C[C@]4(C)[C@@H]3[C@@H](O)C[C@@]12C	/	/	/	/	/	-4%
CCOc1cc2c(c3c1C(c1ccccc1)N(S(=O)(=O)c1ccc(C)cc1)C3)C(=O)C=CC2=O (centres undefined)	12µM*	?	?	6.5µM*	6.3µM*	?
COc1cc(O)c(C(CC(=O)N2CCC(C)CC2)c2ccc(OC)c(OC)c2)c(OC)c1 (centres undefined)	/	i	i	/	/	/
Cc1cccc(Cn2cc3c(=O)n(CC(=O)Nc4c(C)cccc4C)nc-3c3cc(F)ccc32)c1	/	i	i	/	i	7%
CN(CC1CCCO1)S(=O)(=O)c1ccc(C(=O)Nc2nccs2)cc1 (centres undefined)	-12%	i	18µM*	17%	i	/
